Measured values from PMC12136788.
Where a chain is given by its changes, count along the chain named. Over roughly 5,800 sequences, “enrichment r” has its median near 0.68; the highest 2% begin near 11. Many of the other results were omitted from the sample, so the highest values are more common in it than they were.

T1: UNK ZnF1-6 (called full-length) (human, UniProt Q9C0B0 30-357)
T1 sequence: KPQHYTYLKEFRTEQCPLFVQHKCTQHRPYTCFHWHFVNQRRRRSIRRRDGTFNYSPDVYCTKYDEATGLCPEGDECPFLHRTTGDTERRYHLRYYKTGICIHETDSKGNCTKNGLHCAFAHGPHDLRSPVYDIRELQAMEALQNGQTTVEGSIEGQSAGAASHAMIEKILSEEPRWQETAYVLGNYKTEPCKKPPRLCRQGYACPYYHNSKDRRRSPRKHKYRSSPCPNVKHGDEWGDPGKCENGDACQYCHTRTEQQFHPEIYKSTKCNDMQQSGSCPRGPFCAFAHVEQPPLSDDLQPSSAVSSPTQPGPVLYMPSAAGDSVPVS

B1: chr8:144773268:144774605:-|CDS|ENSG00000196378|control|control|control (ssRNA)
RNA: GGGAGUUCUACAGUCCGACGAUCCACCAGAGGAUUCACACUGGGGAGAAACCCUACAAGUGUGGGGAGUGUGGGAAGCACUUUAGCGCCUACUCUUCCCUGAUUUAUCACCAGAGAAUCCACACCGGAGAGAAACCCUAUAAACAACAGAGGAUUGAGCAUCA
B2: chr7:123692404:123692516:-|CDS|ENSG00000106299|unk|total|mutant (ssRNA)
RNA: GGGAGUUCUACAGUCCGACGAUCCCUGCCUUCUGAUGGGGACCAUCAGGUUCCAACUACUGCAGGAAACAAAGCAGCUCUUUCCGAUCAAAUCCGAGAGGGUGCUCAGCUAAAAAAAGUGGAGCAGAACAGUCGGCCAGUGUCCAACAGAGGAUUGAGCAUCA
B3: chr2:32377587:32377702:+|CDS|ENSG00000115760|unk|FALSE|unique (ssRNA)
RNA: GGGAGUUCUACAGUCCGACGAUCGGUGAAAUGUCAGUAUAUCUCUGCUGUGGAUAAAGUUAUAUUUGUGGAUGAUUAUGCAGUAGGGUGUAGGAAGGACCUUAAUGGAAUCUUGUUGUUAGACACUGCUCUGCAAACUCCAGUCAACAGAGGAUUGAGCAUCA
B4: chr15:69268886:69268987:+|CDS|ENSG00000138604|unk|total|mutant (ssRNA)
RNA: GGGAGUUCUACAGUCCGACGAUCGGAGUUAAAGCUGUGUUUAUGAAUAAACAUGACUGGUAUGAAGAAUAUCCAACCACACCCCGCUCUUUUGUUUUAAAUGGCUUUAUGUAUUCUUUAAUUGGGCUGUAUGACUUAAAAGAACAACAGAGGAUUGAGCAUCA
B5: ENSG00000107863:be:win_3351|CDS|ENSG00000107863|bound_else_gene|NA|bound_elsewhere_windowed (ssRNA)
RNA: GGGAGUUCUACAGUCCGACGAUCAAAAGACAAAGGCACAUGGAGAAAAGGCAUUCCAAGUAUCAUGAGAAAGACAUUUGAGAAAAAGCCAACUGCUACAGGAACUUUCGGCGUCCGACUAGAUGACUGCCCACCAGCUCAUACCAACAGAGGAUUGAGCAUCA
B6: chr4:140550230:140550341:+|CDS|ENSG00000179387|unk|FALSE|unique (ssRNA)
RNA: GGGAGUUCUACAGUCCGACGAUCGAAUUUGACAAGUUUUGGUUUGAAGAAGAACCAGAAAGCAUUAUGUAUUUCAAUUUGUAUAGAGAGAAGUUUCAUGAAAAGAUUAAAGGACUUUUACUGGAUUGUAAUGUAGCACUUACUCAACAGAGGAUUGAGCAUCA
B7: ENSG00000172071:stop:overlap|stop_codon|ENSG00000172071|stop_codon|NA|stop_codon (ssRNA)
RNA: GGGAGUUCUACAGUCCGACGAUCCAUCGGGAACAAAACAUUCAAGACAGUCCAACAACUCCCAUAGCCCUUUGCCAAGCAAUUAGCCUUAAGUUGUGCUAGCAACCCUAAUAGGUGAUGCAGAUAAUAGCCUACUUCUUAGAACAACAGAGGAUUGAGCAUCA
B8: chr1:150220393:150220494:-|3pUTR|ENSG00000143401|msi1_unk|FALSE|overlapping (ssRNA)
RNA: GGGAGUUCUACAGUCCGACGAUCAUUGUAUGUAGAGAAAAAUUUUCAUUGACUCCCAUUGUGGAAUUCCCUAGCAAUUUAUUUAGACUUAAUUUUUUAAAUUCAAGCUUACUGUAUUAGUCAUUUUUAGCCCAUAAUUAAAACCAACAGAGGAUUGAGCAUCA
B9: chr5:75599425:75599511:+|3pUTR|ENSG00000122008|msi1_unk|FALSE|overlapping (ssRNA)
RNA: GGGAGUUCUACAGUCCGACGAUCGAAUAGCUUAAUUAAGAACUCACAGACUUUGACAAAGUGGUAACUAGACUUUUAAUUACUAGAUUCUUCAAAUUAGGCUUAAUGCCUGCUAGCAUGCCAAUCCAAUCCCAUGACUGAUGUCAACAGAGGAUUGAGCAUCA
B10: chrX:85861749:85861850:-|3pUTR|ENSG00000188419|msi1|FALSE|unique (ssRNA)
RNA: GGGAGUUCUACAGUCCGACGAUCCUAAUUUAAAAUUUCAGAAAAUGCUAUUAAAGAAUUUUGAUUCAAGUAUUUAAACUGUUUAGUUAUGCAUGCUUCUUAUUAACCGAAAAUGAUAAUACCAUUUAGUUUAGUGAUCAGUAUCAACAGAGGAUUGAGCAUCA
B11: chr1:235448940:235449205:-|3pUTR|ENSG00000162885|unk|FALSE|unique (ssRNA)
RNA: GGGAGUUCUACAGUCCGACGAUCAAUAGAGAAUUCCAUUAAAACUAGUCUUAUGACAGAUAUUAACUGUGUUCAGAUUUUAUUAGGCUAGCUAGUUUCUUUCUAUUUAAUAUUUAAAUCUUAUCAUGAAAUGCAGUGAUGAGCCAACAGAGGAUUGAGCAUCA
B12: chr1:235448940:235449205:-|3pUTR|ENSG00000162885|unk|total|mutant (ssRNA)
RNA: B11 RNA with U26C, A27C, U45C, A46C, U83C, A84C, U88C, A89C, U92C, A93C
B13: chr2:167954955:167954998:-|3pUTR|ENSG00000198648|msi1_unk|FALSE|overlapping (ssRNA)
RNA: GGGAGUUCUACAGUCCGACGAUCGUUGUAUUUAGAAAUUAAUAUACUUAUAAAAUUAAGAUUUAUUAGCCAAACUUGAAUUCUAGUUUUAAAACUGACUGUGAAUUUUAUUUUUCAUAUAUUUAUGCAUUACACACCUUAGCUCAACAGAGGAUUGAGCAUCA
B14: chr1:150220393:150220494:-|3pUTR|ENSG00000143401|msi1_unk|total|mutant (ssRNA)
RNA: B8 RNA with U32C, A33C, U71C, A72C, U83C, A84C, U117C, A118C, U127C, A128C
B15: chr5:75599425:75599511:+|3pUTR|ENSG00000122008|msi1_unk|total|mutant (ssRNA)
RNA: B9 RNA with U27C, A28C, U68C, A69C, U83C, A84C, U97C, A98C, U113C, A114C
B16: chr2:167954955:167954998:-|3pUTR|ENSG00000198648|msi1_unk|total|mutant (ssRNA)
RNA: B13 RNA with U32C, A33C, U66C, A67C, U83C, A84C, U139C, A140C
B17: chr10:92030311:92030412:+|3pUTR|ENSG00000095564|unk|FALSE|unique (ssRNA)
RNA: GGGAGUUCUACAGUCCGACGAUCAUAUAAGAUUGAAACUGUAAAAUAUAUGCAACUGUGUGUUAUUUGUAGGAAAUGGUCACUAGAAAGAGCAAAAGAUUAUUCAGGUAUACAGGUUUUUUUUCAUUGUUUAGGAUUUUAACUCAACAGAGGAUUGAGCAUCA

What follows are binders tested against T1, UNK ZnF1-6 (called full-length) (assay: nsRBNS (natural sequence RNA bind-n-seq); RBNS binding buffer (assumed for nsRBNS): 25 mM Tris pH 7.5, 150 mM KCl, 3 mM MgCl2, 0.01% Triton X-100, 500 ug/ml BSA, 20 U/ml SUPERase-In, 4 C; UNK is unkempt and MSI1 is Musashi-1; names of the RNAs are library labels; protein concentration not given here; high values mean tight binding).

Binder | binding signal [enrichment R]
B1 | 0.587
B2 | 0.493
B3 | 0.488
B4 | 0.547
B5 | 0.507
B6 | 0.651
B7 | 1.57
B8 | 228
B9 | 38.5
B10 | 2.27
B11 | 35.6
B12 | 2.39
B13 | 15.2
B14 | 2.56
B15 | 0.537
B16 | 3.43
B17 | 3.36
